TEAD-YAP inh = TEAD-YAP interaction inhibition; HEK-TIYL cells, TEAD-Gal4/YAP UAS-luciferase luminescence; 640,000 tested, 1.4% active; AID 1259422; inhibition, % at 9.12 µM; in the data active = inhibition above about 32%;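 note: 0% = median of test compound wells and 100% = reference inhibitor wells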
FBW7 activator = activators of human E3 ligase FBW7; 650,000 tested, 0.13% active; normalized activity (activation), % at 26.1 µM; AlphaScreen FBW7–phospho-cyclin E peptide binding, activator screen; AID 1259310; Q969H0; in the data active = normalized activity above about 1.9%;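 note: purified mutant Fbw7 with reduced substrate affinity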
MITF primary = blocks human microphthalmia-associated transcription factor | O75030 | AlphaScreen MITF homodimerization, bead proximity signal | 650,000 tested, 0.91% active | inhibition, % at 2.6 µM; in the data active = inhibition above about 50%;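 note: 0% = vehicle wells with protein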
Target sequence (O75030 whole entry, looked up): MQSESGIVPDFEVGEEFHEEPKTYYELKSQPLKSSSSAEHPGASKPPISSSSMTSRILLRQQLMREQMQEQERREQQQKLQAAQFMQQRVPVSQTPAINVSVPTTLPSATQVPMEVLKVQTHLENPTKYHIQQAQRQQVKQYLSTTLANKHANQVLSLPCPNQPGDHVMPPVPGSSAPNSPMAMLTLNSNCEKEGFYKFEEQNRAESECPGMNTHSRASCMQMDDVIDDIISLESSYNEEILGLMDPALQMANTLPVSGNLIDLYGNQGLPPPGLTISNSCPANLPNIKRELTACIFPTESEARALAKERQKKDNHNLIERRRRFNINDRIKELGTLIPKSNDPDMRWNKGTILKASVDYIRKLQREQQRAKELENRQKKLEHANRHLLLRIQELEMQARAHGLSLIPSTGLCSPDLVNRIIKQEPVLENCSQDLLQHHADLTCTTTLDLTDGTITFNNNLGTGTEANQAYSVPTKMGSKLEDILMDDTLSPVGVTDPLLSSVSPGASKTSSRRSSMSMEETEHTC
GPR151 ag = activators of human GPR151 | Q8TDV0 | activation, % at 11.2 µM | 650,000 tested, 1% active | PathHunter beta-arrestin GPR151 cells, luminescence | AID 1508602; in the data active = activation above about 4.9%;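 note: 0% = median of compound wells and 100% = cells with positive control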
GPR151 conf act = confirmation of human GPR151 activators | shares compounds with GPR151 ag | GPR151 PathHunter beta-arrestin cells, luminescence, 90 min; % of EA-reagent control over plate median | activation, % at 11.2 µM | 6,700 tested, under 10 active | AID 1508609;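 active = mean percent activation across replicates above the confirmation screen cutoff of 4.91%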
GPR119 counter = counter-screen for GPR151 activators: effect on human GPR119. AID 1508611. shares compounds with GPR151 ag. 6,700 tested, 0.3% active. GPR119 PathHunter beta-arrestin cells, luminescence, 90 min; 0 = compound-well median, 100 = enzyme-acceptor control. activation, % at 11.2 µM;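 active = mean percent activation in the counterscreen above 29.09%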;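 note: counterscreen on off-target GPR119 to flag nonselective hits from the GPR151 activator screen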
* hit, by the source's call; / = no result shown; ! = a repeat was not active. Shown are actives, neighbours in structure and some others; about 3.5% of the full set was active somewhere.

SMILES | TEAD-YAP inh | FBW7 activator | MITF primary | GPR151 ag | GPR151 conf act | GPR119 counter
CCN(CC)CCCNCC(=O)Nc1cc(C)on1 | 8 | 1 | 1 | -2 | / | /
COC(=O)C(C)NC(=O)C(Cc1ccccc1)NC(C)=O (stereo not drawn) | -3 | 0 | 9 | 0 | / | /
c1ccc(Oc2ccc(-c3[nH]c(-c4ccccc4)nc3-c3ccccc3)cc2)cc1 | 0 | 0 | 5 | 5.3* | 1 | 5
N#CC1=C(N)C(C#N)(C#N)C(c2ccccc2F)C2CN(Cc3ccccc3)CC=C12 (stereo not drawn) | 4 | 0 | 8 | 1 | / | /
CCCOc1ccc(/C(=N\O)C(C)(C)NO)cc1 | -23 | 0 | -14 | -2 | / | /
CC(=O)c1cccc(-c2nc(C)cc(NCCN3CCOCC3)n2)c1 | -15 | 0 | -4 | 11* | 1 | -1
CC[n+]1c(/C=C2\Sc3ccc(-c4ccccc4)cc3N2CCO)ccc2cc(OC)ccc21 | 91* | -1 | -22 | 14* | 0 | 0
N#C/C(=C\c1ccc(O)c(O)c1)C(=O)Nc1ccccc1 | -7 | 0 | -11 | -3 | / | /
Cc1ccc(C(=O)O)cc1N1C(=O)c2ccc(Oc3ccc([N+](=O)[O-])cc3)cc2C1=O | 0 | 0 | -11 | 6.8* | 0 | 2
Cc1ccc(C)c(C(=O)COC(=O)CCCC(=O)Nc2cc(C(F)(F)F)ccc2Cl)c1 | 5 | 0 | -12 | 0 | / | /
COc1ccc(Nc2c(-c3c[nH]c4ccccc34)nc3c[n+](CC(N)=O)ccn23)cc1 | 1 | -1 | 22 | 1 | / | /
CCOC(=O)c1cccc(NC(=O)CCc2c(C)nc3nc(CN)nn3c2C)c1 | 12 | 0 | 3 | 5.9* | -2 | -20
O=C(Cn1cc([N+](=O)[O-])ccc1=O)Nc1ccccc1OC(F)F | -8 | 0 | 17 | 0 | / | /
Cc1sc2ncnc(SCC(=O)Nc3sc4c(c3C#N)CCCC4)c2c1C | 1 | 0 | -1 | -1 | / | /
Cc1ccc(OC(=O)c2ccc(N3C(=O)c4cccc([N+](=O)[O-])c4C3=O)cc2)cc1C | 4 | 0 | -9 | 5.9* | 0 | 11
Cc1nccn1CCNC(=O)c1cccc2ccccc12 | 1 | 0 | -1 | 6.0* | -1 | -10
CCC(=O)Nc1nnc(SCC(=O)Nc2cccc(Cl)c2)s1 | 1 | 1 | 14 | 8.8* | -1 | -11
COc1ccc(-c2nnc(SCc3nc4ccccc4[nH]3)n2-c2ccccc2)cc1OC | -13 | 0 | -14 | 5.0* | -1 | -2
Cc1ccc(C(NC(=O)c2ccccc2)c2ccc3cccnc3c2O)cc1 (stereo not drawn) | 24 | 0 | 6 | -1 | / | /
COc1cc(C(=O)Nc2ccccc2-c2nnn(CC(N)=O)n2)cc(OC)c1OC | 10 | 0 | 3 | 0 | / | /
O/C(=C\c1nc2ccccc2nc1/C=C(\O)c1ccccc1)c1ccccc1 | -30 | 0 | 8 | -1 | / | /
CCC(C)(C(=O)NC1CCCCC1)N(CC1CCCO1)C(=O)c1ccccn1 (stereo not drawn) | 2 | 1 | 5 | 0 | / | /
O=S(=O)(Nc1ccc2c(c1)OCCO2)c1ccc(Cl)cc1 | -8 | 0 | 5 | -1 | / | /
COc1cc(CCC(=O)OCc2nc3ccccc3s2)cc(OC)c1OC | 1 | 0 | 12 | 1 | / | /
CCC1Sc2ccccc2N(CC(=O)NC2CC2)C1=O (stereo not drawn) | -13 | 0 | 0 | -1 | / | /
SMILES | TEAD-YAP inh | FBW7 activator | MITF primary | GPR151 ag | GPR151 conf act | GPR119 counter
Cc1cc(C(=O)N/N=C/c2ccccc2F)n[nH]1 | -45 | 0 | 5 | 9.8* | -1 | -9
CCOc1cc(S(=O)(=O)n2ccnc2)ccc1Br | 11 | 0 | -5 | -1 | / | /
CN(C)CCSc1cc(-c2cn[nH]c2)ccc1NC(=O)[C@H]1CCCCN1 | 7 | 0 | 6 | 1 | / | /
COC(=O)C1=C(C)N=c2s/c(=C\c3c(F)cccc3Cl)c(=O)n2C1c1ccccc1 (stereo not drawn) | 14 | 0 | -3 | 5.3* | 0 | 6
O=C1Nc2ccccc2N(O)N1c1cccc(Br)c1 | -3 | 0 | 6 | 7.7* | 0 | 3
COc1ccc(N2C(=O)CC(Sc3ncn[nH]3)C2=O)cc1 (stereo not drawn) | -12 | 0 | -10 | 0 | / | /
CCn1c(C(=O)O)c(CNC2CCCC2)c2ccc(C)cc21 | -2 | 0 | 6 | 8.4* | 0 | 4
COC(=O)c1ccccc1NC(=O)C(C)C | 9 | 1 | -1 | 5.3* | 0 | -11
C=CCNC(=O)c1cc(I)ccc1NC(=O)c1ccc(F)cc1 | 7 | 0 | 20 | 11* | 1 | -5
Cc1ccc(S(=O)(=O)Nc2ccc3c(c2)OCCOCCOCCOCCOCCO3)cc1 | -9 | 0 | -1 | 5.2* | -1 | -8
O=C(c1ccccc1)N1CCN(CC#CC2(O)CCCCC2)CC1 | -2 | 1 | 20 | 10* | 1 | 4
NC(=O)c1c(NC(=O)C2CC2c2ccccc2)sc2c1CCCC2 (stereo not drawn) | -19 | 0 | 3 | 1 | / | /
Cc1nn(-c2ccccc2)c(Cl)c1CNCCCOC(C)C | -3 | 0 | 34 | -1 | / | /
O=C(Nc1ccc(Cl)cc1)/C(=C/c1cccc([N+](=O)[O-])c1)NC(=O)C1CCCCC1 | 6 | 0 | -1 | 6.2* | -1 | -2
CC(=O)c1cccc(-c2nc(NCCCN3CCCC3=O)c3ncn(CCN4CCCC4=O)c3n2)c1 | 0 | 0 | -7 | -1 | / | /
CC(=O)c1ccc(COC(=O)CCc2nc3ccccc3[nH]c2=O)cc1 | -5 | 0 | -25 | -2 | / | /
CC1=C(C(=O)OCc2ccc3c(c2)OCO3)C(c2cccc(Cl)c2)NC(=O)N1 (stereo not drawn) | 25 | 0 | -4 | 6.6* | 1 | 14
O=C(Nc1nnc(S(=O)(=O)N2CCc3ccccc32)s1)c1ccco1 | 2 | 0 | 1 | 2 | / | /
CC(=O)c1c(C)n(S(=O)(=O)c2ccc3ccccc3c2)c2ccc(NS(=O)(=O)c3ccc4ccccc4c3)cc12 | 10 | 0 | 16 | 0 | / | /
O=C(CSCc1ccccn1)Nc1ccc2ccccc2c1 | -40 | 0 | -8 | 7.5* | 0 | 9
O=C(O)c1ccc(-c2nc(-c3ccccc3)c(-c3ccc(C(=O)c4ccccc4)cc3)[nH]2)cc1 | 1 | 0 | 5 | 0 | / | /
COc1cccc(N2C(=O)CC(N3CCN(c4ccccn4)CC3)C2=O)c1 (stereo not drawn) | 0 | 0 | 3 | 5.1* | 0 | -6
CNC(=O)c1cc2c(=O)n3cccc(C)c3nc2n(C)c1=N | 13 | 1 | 18 | -2 | / | /
O=C1C(C=Nc2ccc(F)cc2)=C(O)c2ccccc21 | 12 | 0 | 4 | -2 | / | /
O=S(=O)(c1cccc2ccccc12)N1CCN(c2ccc(F)cc2)CC1 | -5 | 0 | 0 | 19* | 0 | -6
Cc1oc(C)c(S(=O)(=O)NC(C)C)c1C(=O)NCc1ccco1 | 2 | 0 | -2 | 7.1* | 2 | 1
N#C/C(=C\Nc1ccccc1F)c1nc(-c2cc3cc([N+](=O)[O-])ccc3oc2=O)cs1 | 0 | 0 | 2 | 11* | 0 | 10

Assay outcomes: PubChem BioAssay, The Scripps Research Institute Molecular Screening Center
